The list is not random: actives were taken first. Their share in the collection is about 4.2%.
BJeLR lethal – kills HRASV12-expressing BJeLR cells | BJeLR (HRASV12) viability, CellTiter-Glo ATP luminescence, 48 h | inhibition, % (concentration not given with the values) | actives 0.17% (n = 300,000); in the data active = inhibition above about 50%
GDH-TPI inh – GDH-TPI coupled enzyme inhibition counter-screen; inhibition, % at 4.8 µM; actives 1.2% (n = 360,000); GDH-TPI coupled enzyme counterscreen, NADH absorbance; in the data active = inhibition above about 30%
Mtb FBA inh – inhibitors of M. tuberculosis fructose-bisphosphate aldolase. AID 588726. inhibition, % at 1 µM. P9WQA3. purified M. tuberculosis FBA, fluorescence read-out. actives 2.3% (n = 360,000); in the data active = inhibition above about 27%
Target sequence (P9WQA3 whole entry, looked up): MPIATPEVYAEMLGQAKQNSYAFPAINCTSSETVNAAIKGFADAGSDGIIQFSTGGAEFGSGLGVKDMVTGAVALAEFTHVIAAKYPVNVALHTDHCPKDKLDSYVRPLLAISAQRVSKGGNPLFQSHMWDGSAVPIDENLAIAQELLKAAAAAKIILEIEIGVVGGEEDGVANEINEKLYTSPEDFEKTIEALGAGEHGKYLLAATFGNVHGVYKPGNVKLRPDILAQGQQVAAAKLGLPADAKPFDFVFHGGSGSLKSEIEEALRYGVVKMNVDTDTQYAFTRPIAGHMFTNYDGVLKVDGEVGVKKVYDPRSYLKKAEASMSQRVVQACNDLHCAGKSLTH
RecA intein inh – inhibitors of M. tuberculosis RecA intein splicing. cell-free RecA intein splicing, fluorescence. AID 2221. inhibition, % (no concentration beside the values). actives 0.75% (n = 290,000). P9WHJ3; in the data active = inhibition above about 30%
PrPC surface inh – cell surface PrPC inhibition, primary TR-FRET screen. inhibition, % at 13.8 µM. P04156. AID 720596. actives 0.43% (n = 370,000). TR-FRET read-out; in the data active = inhibition above about 24%
Of the large screens only hits and unclear results are named; the others gave an inactive call.

COP(=O)(O)[C@@H](CC(C)C)NC(=O)OCc1ccccc1	none (no result: BJeLR lethal, GDH-TPI inh, Mtb FBA inh, RecA intein inh)
COc1ccc(C2=Nn3c(nnc3-c3ccccn3)SC2)cc1OC	GDH-TPI inh 35
CC(C)(C)NC(=O)C(c1cccnc1)N(C(=O)c1cnc[nH]1)c1ccc(C(C)(C)C)cc1 (centres undefined)	none (no result: BJeLR lethal, GDH-TPI inh, Mtb FBA inh, RecA intein inh)
COC(=O)C1=C(C)N(Cc2ccc(C(F)(F)F)cc2)C(=NCc2ccc(OC)cc2)NC1c1ccccc1C(F)(F)F (centres undefined)	none (no result: BJeLR lethal, GDH-TPI inh, Mtb FBA inh, RecA intein inh)
O=C(N/N=C/c1c[nH]c2ccccc12)c1ccn(Cc2ccc(Cl)cc2)n1	GDH-TPI inh 31.8
COc1cc(OC)cc(C2C(C#N)=C(N)Oc3n[nH]c(-c4cccnc4)c32)c1 (centres undefined)	RecA intein inh 49.8
Nc1nc(NCCOCCO)nc(NCC2CCCO2)c1[N+](=O)[O-] (centres undefined)	GDH-TPI inh 42.9
O=C(N/N=C/c1c[nH]c2ccc(Br)cc12)C1CC1	GDH-TPI inh 31.6
CCOC(=O)/C(=N\Nc1ccc(Br)cc1)N1CC(C)OC(C)C1 (centres undefined)	GDH-TPI inh 37 (no result: PrPC surface inh)
COCC1CN(CCc2ccc(F)cc2)S(=O)(=O)c2c(OCCN3C(=O)[C@@H]4[C@H](C3=O)[C@@H]3C=C[C@H]4C3)cccc2O1 (some centres undefined)	none (no result: BJeLR lethal, GDH-TPI inh, Mtb FBA inh, RecA intein inh)
COc1ccc(-c2ncn(CCC#N)c2[N+](=O)[O-])cc1	none
CCOc1ccccc1N(C(=O)c1snc(C(N)=O)c1N)C(CC)C(=O)NC1CCCC1 (centres undefined)	none
Nn1c(SCC(=O)NC2CCCCC2)nnc1-c1cc(-c2ccc(F)cc2)n[nH]1	none (no result: BJeLR lethal, GDH-TPI inh, Mtb FBA inh, RecA intein inh)
CC(C)CC(=O)Nc1ccc2oc(-c3cccnc3)nc2c1	Mtb FBA inh 129
O=[N+]([O-])c1ccc2nc(-[n+]3c(-c4ccccc4)cc(-c4ccccc4)cc3-c3ccccc3)[nH]c2c1	none (no result: PrPC surface inh)
Cc1cccn2c(=O)c3cc(C(=O)NC4CCCC4)c(=N)n(CC4CCCO4)c3nc12 (centres undefined)	Mtb FBA inh active
O=C(COc1ccc(F)cc1Cl)Nc1nnc(-c2ccc(F)c(F)c2)o1	none (no result: BJeLR lethal, GDH-TPI inh, Mtb FBA inh, RecA intein inh)
COc1ccc(C(=O)/C=C/Nc2ccc(S(N)(=O)=O)cc2)cc1OC	GDH-TPI inh 57.5
O=C1c2cccc3cccc(c23)C(=O)N1c1ccccc1Cl	GDH-TPI inh 32.5
Clc1ccc(-c2nnc3n2N=C(c2ccc(-c4ccccc4)cc2)CS3)cc1	none (no result: BJeLR lethal, GDH-TPI inh, Mtb FBA inh, RecA intein inh)
C/C(=N\NC(=O)c1c[nH]c2ccccc12)c1ccccn1	none
Cc1c(Br)c(=O)oc2c(Br)c(O)c(O)cc12	none
CCN(CC)CCNC(=O)c1ccc(NC(=O)/C=C/c2cc(OC)c(OC)c(OC)c2)cc1	GDH-TPI inh 36
N#CC(C#N)=C(N)/C(C#N)=C/c1cc(O)c(O)c(O)c1	PrPC surface inh 61 (no result: BJeLR lethal, RecA intein inh)
CC(/C=N/NC(=O)c1sc(N)nc1C)=C\c1ccccc1	GDH-TPI inh 37.0
COc1ccc(NC(=O)/C(Cl)=C(/Cl)S(=O)Cc2ccc(Cl)cc2)cn1 (centres undefined)	PrPC surface inh 29 (no result: BJeLR lethal, RecA intein inh)
CCN(CC)c1ccc(/C=C2/C(=O)NC(=O)N(CC3CCCO3)C2=O)cc1 (centres undefined)	GDH-TPI inh 39.8
O=C(C1CCCO1)N1CCN(C2=Nc3ccccc3Sc3ccccc32)CC1 (centres undefined)	none (no result: BJeLR lethal, GDH-TPI inh, Mtb FBA inh, RecA intein inh)
CC(=O)c1cc(-c2ccccc2S(=O)(=O)NC(C)(C)C)c(=O)n2c1CCC2	none (no result: BJeLR lethal, GDH-TPI inh, Mtb FBA inh, RecA intein inh)
CC1CCN(C(=O)CSc2nnc(Cc3ccccc3)o2)CC1	none
Cc1c2n(c3ccccc13)CC/C2=N\O	none
CCOC(=O)Cn1cc(CN2C(C(=O)OC)CN(Cc3ccc(Cl)cc3)CCS2(=O)=O)nn1 (centres undefined)	none (no result: BJeLR lethal, GDH-TPI inh, Mtb FBA inh, RecA intein inh)
CC(c1ccccc1)n1cc(C(=O)N2CCCC2)nn1 (centres undefined)	none (no result: BJeLR lethal, GDH-TPI inh, Mtb FBA inh, RecA intein inh)
CCCC(=O)Nc1c2c(nc3ccccc13)N(c1ccccc1)CC2	Mtb FBA inh 191.7 (no result: PrPC surface inh)
O=c1oc2ccccc2c2[nH]ccc12	none
COc1ccc(/C=C/C(=O)Nc2ccc(C(N)=O)cc2)cc1OC	GDH-TPI inh 53
O=C(c1ccccc1)c1coc2c1C(=O)c1ccccc1C2=O	none
CNCC(O)CN(c1ccccc1)c1ccccc1 (centres undefined)	RecA intein inh 40.5
O=C(C1CC1)n1ccc2ccc(-c3ccc4ccn(Cc5ccccc5)c4c3)cc21	none (no result: BJeLR lethal, GDH-TPI inh, Mtb FBA inh, RecA intein inh)
COc1ccc2c(C(c3ccccc3O)C3CCCN3S(=O)(=O)c3ccc(C)cc3)cn(C)c2c1 (centres undefined)	none (no result: BJeLR lethal, GDH-TPI inh, Mtb FBA inh, RecA intein inh)
Cc1ccc(CS(=O)(=O)c2ncc(Cl)c(C(=O)Nc3ccc(OC(F)F)cc3)n2)cc1	none
Nc1ccc(Sc2ccc([N+](=O)[O-])cc2)cc1	none
CCc1ccc(O)c(N=Cc2cccc(C)c2O)c1	none
CC(C)[C@H](NC(=O)[C@@H](N)Cc1ccccc1)C(=O)N1CCC2CCN(Cc3ccccc3)CC21 (some centres undefined)	none (no result: BJeLR lethal, GDH-TPI inh, Mtb FBA inh, RecA intein inh)
CNc1nc(N)c([N+](=O)[O-])c(NCC2CCCO2)n1 (centres undefined)	GDH-TPI inh 33.7
COc1ccc2nc(NC(=S)N(C)C)sc2c1	GDH-TPI inh 44.2
CCCc1[nH]nc2c1C(c1ccc(O)c(OC)c1)C(C#N)=C(N)O2 (centres undefined)	RecA intein inh 79
COc1ccc(Nc2oc(-c3ccccc3)nc2C#N)cc1	none
Cc1cccn2c(=O)c3cc(C(=O)NCC4CCCO4)c(=N)n(C4CCCCC4)c3nc12 (centres undefined)	Mtb FBA inh active (no result: RecA intein inh)
CCC(=O)N(C)CCc1cc2c(c(OC)c1/C=N/Nc1ccc(C(=O)O)cc1)OCO2	GDH-TPI inh 51
Nc1nonc1-n1nnc(C(=O)N/N=C/c2cccnc2)c1CSC1=NCCS1	none
O=C(Nc1ccc(F)cc1F)C1CCN(c2nnc(-n3cccc3)s2)CC1	none (no result: BJeLR lethal, GDH-TPI inh, Mtb FBA inh, RecA intein inh)
Cc1cc(C)c2c(n1)nn1c(NCCN3CCOCC3)cc(C)nc21	Mtb FBA inh active
CCC(NC(=O)Cc1c(C)c2cc3c(cc2oc1=O)OC(C)(C)CC3)C(=O)O (centres undefined)	Mtb FBA inh active
COc1cc(/C=N/NC(=S)NC2CC3CCC2C3)ccc1O (centres undefined)	GDH-TPI inh 52.4
COc1cc(/C=N/NC(=S)N/N=C/c2cc(OC)c(OC)c(OC)c2)cc(OC)c1OC	GDH-TPI inh 45.3
Cc1ccccc1NC(=O)CSc1n[nH]c(-c2ccccn2)n1	none
CCCN(CCC)CCCNC(=S)Nc1ccc2nc(N3CCN(C)CC3)cc(C)c2c1	GDH-TPI inh 32.5
O=C1NC(=O)/C(=C/c2ccccc2OCc2ccccc2)S1	GDH-TPI inh 32
Cc1nc2ccc(S(=O)(=O)NCC(=O)NCc3ccccc3C)cc2s1	none (no result: BJeLR lethal, GDH-TPI inh, Mtb FBA inh, RecA intein inh)
CCOc1ccccc1NC(=O)c1nc(S(=O)(=O)Cc2cccc(C)c2)ncc1Cl	none
O=C(N/N=C/c1ccc(Sc2ccccn2)o1)c1cc2ccccc2cc1O	GDH-TPI inh 51.2 (no result: PrPC surface inh)

High-throughput results as filed in PubChem BioAssay.
